Assay [1] is described as follows: qHTS RealTime-Glo MT Cell Viability Assay in HEK293 cells - 0 hour (AID 1224880). Note: top concentration of the series differs between compounds; nearly all actives have a fitted effect of over 45% in size. An outline of the steps:
(§1)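 Viable HEK293 cells reduce a cell-permeant prosubstrate; the product diffuses out and is consumed by NanoLuc in the medium to give light. Compounds went in after a 5 h incubation and plates were read over the treatment course.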
For orientation: In qHTS, concentration-response curves come from the screen itself.

Assay [2] is described as follows: A CellTox Green Cytotoxicity Assay to monitor cytotoxicity in HEK293 cells - 32 hour (AID 1224881). Note: nearly all actives have a fitted effect of over 40% in size. The essentials: (§2)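 Fluorescence intensity, read at 0, 8, 16, 24, 32 and 40 h of compound treatment, reflected dye binding to DNA of dead HEK293 cells; compounds (23 nL, DMSO) were added 5 h after plating cells with reagent.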
Assay [3] in a line: A CellTox Green Cytotoxicity Assay to monitor cytotoxicity in HepG2 cells - 0 hour (AID 1224882). Note: nearly all actives have a fitted effect of over 35% in size. The essentials:
(§3)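 Using 1536-well format, dye-containing HepG2 suspension was seeded, allowed 5 h at 37 C/5% CO2, dosed by pintool with compounds, positive and negative controls, and imaged for fluorescence across 40 h.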

Assay [4] is described as follows: A CellTox Green Cytotoxicity Assay to monitor cytotoxicity in HepG2 cells - 32 hour (AID 1224883). Note: nearly all actives have a fitted effect of over 50% in size. An outline of the steps: as §3
The nature of assay [5]: qHTS RealTime-Glo MT Cell Viability Assay in HepG2 cells - 16 hour (AID 1224885). Note: nearly all actives have a fitted effect of over 50% in size. The essentials: (§4)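 Viability was tracked continuously by NanoLuc luminescence from prosubstrate reduced by living HepG2 cells, at successive time points over 40 h of compound exposure. Cells with reagent were preincubated 5 h at 37 °C before compound addition.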
Assay [6] is described as follows: qHTS RealTime-Glo MT Cell Viability Assay in HEK293 cells - 24 hour (AID 1224886). Note: nearly all actives have a fitted effect of over 50% in size. Note: potency is the fitted concentration of half-maximal effect. The essentials: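 Viability tracked continuously by luminescence as live cells reduce a prosubstrate for NanoLuc; HEK293 cells preincubated 5 h, compound-treated at 37 C, and read at 0, 8, 16, 24, 32 and 40 h.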
A short description of assay [7]: qHTS RealTime-Glo MT Cell Viability Assay in HEK293 cells - 8 hour (AID 1224887). Note: top concentration of the series differs between compounds; nearly all actives have a fitted effect of over 50% in size. An outline of the steps:
as §1

Assay [8] is described as follows: qHTS RealTime-Glo MT Cell Viability Assay in HepG2 cells - 0 hour (AID 1224889). Note: nearly all actives have a fitted effect of over 50% in size. An outline of the steps: as §4
Assay [9] is described as follows: A CellTox Green Cytotoxicity Assay to monitor cytotoxicity in HepG2 cells - 8 hour (AID 1224890). Note: nearly all actives have a fitted effect of over 45% in size. The essentials:
as §3

Assay [10] can be described thus: qHTS assay to identify small molecule antagonists of the estrogen receptor alpha (ER-alpha) signaling pathway using the BG1 cell line in the presence of 0.1 nM 17-beta-estradiol - cell viability counter screen (AID 1259241). Note: nearly all actives have a fitted effect of over 40% in size. The essentials: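 Viability in VM7Luc4E2 cells after 22 hr compound exposure under 0.1 nM 17beta-estradiol stimulation, by CellTiter-Fluor.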

The nature of assay [11]: qHTS assay to identify small molecule antagonists of the androgen receptor (AR) signaling pathway using the MDA cell line in the presence of 0.5 nM R1881 - cell viability counter screen (AID 1259242). Note: nearly all actives have a fitted effect of over 45% in size. The essentials: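 Viability of MDA-kb2 cells was multiplexed with the luciferase AR readout; after 16 hr with compounds and R1881 at 0.5 nM final, CellTiter-Fluor fluorescence was recorded.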

Assay [12] in a line: qHTS assay to identify small molecule phospholipidosis (PLD) inducers (AID 1259344; active = well fitted curve in the direction sought with a large enough effect; an effect the other way counts as inactive or inconclusive). The essentials: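 HepG2 cells grown on collagen I take up LipidTOX Red while exposed to compound for 24 h; after fixation they are imaged at 20x and pit metrics are extracted.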
The nature of assay [13]: qHTS assay to identify small molecule HDAC inhibitors (AID 1259364).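 Note: wild-type HCT-116 cells with endogenous class I/II HDAC activity; top concentration of the series differs between compounds; nearly all actives have a fitted effect of over 45% in size.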 An outline of the steps:
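Read-out: luminescence of HDAC-Glo I/II reagent, 30 min RT, reflecting class I/II deacetylase activity in whole HCT-116 cells pre-exposed 2 h to DMSO-dissolved compounds.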

A short description of assay [14]: qHTS assay to identify small molecule HDAC inhibitors - cell viability counter screen (AID 1259365). The essentials: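 Cytotoxicity was gauged in wild-type HCT-116 cells after a brief 2hr treatment with DMSO-dissolved compounds at 37C and 5% CO2, using CellTiter-Glo luminescence developed for 30min at room temperature.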
The nature of assay [15]: qHTS assay to identify small molecule agonists of the sonic hedgehog signaling (Shh) pathway - cell viability counter screen (AID 1259366). Note: nearly all actives have a fitted effect of over 50% in size. The essentials: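 Stable Gli1-Luc NIH/3T3 clone, 2,000 cells/well. Compound exposure 24hr at 37C. Read-out: CellTiter-Fluor fluorescence.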
A short description of assay [16]: qHTS assay to identify small molecule antagonists of the sonic hedgehog signaling (Shh) pathway - cell viability counter screen (AID 1259367). Note: nearly all actives have a fitted effect of over 55% in size. The essentials: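 After a 4 hr settling period, 3T3 Gli1-Luc cells were treated with DMSO-dissolved chemicals and conditioned medium, kept 24 hr at 37C in 5% CO2, and assayed for viability by CellTiter-Fluor fluorescence following 1 hr reagent incubation.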

A short description of assay [17]: A CellTox Green Cytotoxicity Assay to monitor cytotoxicity in HEK293 cells - 16 hour (AID 1224888). Note: nearly all actives have a fitted effect of over 35% in size. The essentials: as §2
Assay [18] in a line: A CellTox Green Cytotoxicity Assay to monitor cytotoxicity in HEK293 cells - 8 hour (AID 1224884). Note: nearly all actives have a fitted effect of over 35% in size. The essentials: as §2
Assay [19] addresses Estrogen receptor (Homo sapiens) (UniProt P03372). The experiment in a line: qHTS assay to identify small molecule antagonists of the estrogen receptor alpha (ER-alpha) signaling pathway using the BG1 cell line in the presence of 0.1 nM 17-beta-estradiol (AID 1259244). Note: nearly all actives have a fitted effect of over 50% in size. An outline of the steps: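 Estradiol at 0.1 nM (final) stimulates the endogenous ER-alpha of VM7Luc4E2 cells carrying an ERE-driven luciferase; compounds are co-incubated 22 h at 37C and luciferase output quantified by luminescence.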

Assay [20] addresses Androgen receptor (Homo sapiens) (UniProt P10275). The experiment in a line: qHTS assay to identify small molecule antagonists of the androgen receptor (AR) signaling pathway using the MDA cell line in the presence of 0.5 nM R1881 (AID 1259243). Note: nearly all actives have a fitted effect of over 50% in size. The essentials: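 Reporter cells cultured without CO2 receive test chemicals, then 0.5 nM R1881 final; after 16 hr at 37C, ONE-Glo is added and light output recorded.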

Values without a mark were called inactive. Results filed as inconclusive are left out. Calls of active or inactive are those of the source. Unless noted, calls come from the whole dose curve; as a rule, active = well fitted curve in the direction sought with a large enough effect in the repeat runs; inconclusive = weak or mixed curves; inactive = no such curve, though single readings can be large; an effect the other way counts as inactive or inconclusive.

Sequence of Estrogen receptor (Homo sapiens) (P03372 whole entry, looked up): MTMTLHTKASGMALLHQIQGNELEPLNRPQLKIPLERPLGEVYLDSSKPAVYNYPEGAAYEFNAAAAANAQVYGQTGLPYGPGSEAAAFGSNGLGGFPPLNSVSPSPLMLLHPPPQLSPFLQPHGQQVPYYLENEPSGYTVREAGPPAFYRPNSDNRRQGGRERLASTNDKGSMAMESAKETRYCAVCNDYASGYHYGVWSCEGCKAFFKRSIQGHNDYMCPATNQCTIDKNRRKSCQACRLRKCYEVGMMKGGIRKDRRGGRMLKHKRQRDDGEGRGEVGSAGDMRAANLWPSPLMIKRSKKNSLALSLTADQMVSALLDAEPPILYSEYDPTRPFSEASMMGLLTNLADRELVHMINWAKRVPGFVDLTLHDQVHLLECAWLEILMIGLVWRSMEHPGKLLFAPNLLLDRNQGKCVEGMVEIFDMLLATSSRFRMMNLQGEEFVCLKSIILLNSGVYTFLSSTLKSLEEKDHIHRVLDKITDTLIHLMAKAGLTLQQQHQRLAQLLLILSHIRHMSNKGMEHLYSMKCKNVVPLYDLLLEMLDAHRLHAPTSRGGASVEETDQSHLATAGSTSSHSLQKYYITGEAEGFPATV
Sequence of Androgen receptor (Homo sapiens) (P10275 whole entry, looked up): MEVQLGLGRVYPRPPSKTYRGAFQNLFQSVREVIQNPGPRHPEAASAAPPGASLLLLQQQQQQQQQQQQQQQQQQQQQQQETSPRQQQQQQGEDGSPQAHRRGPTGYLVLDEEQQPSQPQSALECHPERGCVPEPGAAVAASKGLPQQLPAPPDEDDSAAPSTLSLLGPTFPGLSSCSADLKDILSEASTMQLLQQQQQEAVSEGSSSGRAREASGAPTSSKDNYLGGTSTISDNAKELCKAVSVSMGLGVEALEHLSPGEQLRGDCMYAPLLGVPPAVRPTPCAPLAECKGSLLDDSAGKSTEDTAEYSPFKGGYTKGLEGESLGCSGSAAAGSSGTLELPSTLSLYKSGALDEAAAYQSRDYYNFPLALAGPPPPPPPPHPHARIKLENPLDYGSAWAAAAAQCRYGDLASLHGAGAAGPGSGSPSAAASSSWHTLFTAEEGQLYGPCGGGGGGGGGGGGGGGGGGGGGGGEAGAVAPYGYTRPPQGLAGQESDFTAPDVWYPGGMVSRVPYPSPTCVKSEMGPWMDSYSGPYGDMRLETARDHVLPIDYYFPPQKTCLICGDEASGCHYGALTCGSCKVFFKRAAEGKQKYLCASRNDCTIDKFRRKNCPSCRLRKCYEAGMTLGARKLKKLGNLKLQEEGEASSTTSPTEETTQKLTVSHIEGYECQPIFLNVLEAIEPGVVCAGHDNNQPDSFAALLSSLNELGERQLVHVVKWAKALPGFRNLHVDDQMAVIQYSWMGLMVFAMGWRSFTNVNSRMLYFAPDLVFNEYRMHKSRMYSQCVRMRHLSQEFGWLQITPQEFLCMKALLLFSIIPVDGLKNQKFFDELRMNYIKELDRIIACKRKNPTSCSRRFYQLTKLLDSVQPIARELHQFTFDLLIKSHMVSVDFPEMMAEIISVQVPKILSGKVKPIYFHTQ

As to `CCc1ccc(C(=O)C(C)CN2CCCCC2)cc1` (configuration not stated), the Potency entry in assay [1], in assay [2], in assay [3], in [4], in [6] and in assay [7] was “inactive” throughout. The Potency entry in assay [8], in assay [9], in [10], in assay [11], in assay [12] and in assay [13] was “inactive” in each case. Also, the Potency result in assay [15] and in [16] was “inactive” in each case. The result in [5] and in assay [14] was inactive.
For the compound `N#Cc1ccc(CC(=O)c2cccc(C(F)(F)F)c2)cc1`, the Potency result in [1], in assay [2], in assay [3], in assay [4], in assay [17] and in assay [8] was “inactive” throughout. Further, the Potency entry in [9], in assay [10], in assay [11], in assay [13], in [15] and in assay [16] was “inactive” each time. Further, the call in [5] and in assay [14] was inactive.
As to `CC(O)C(C)O` (configuration not stated), the Potency entry in [1], in assay [2], in assay [3], in [4], in assay [6] and in assay [7] was “inactive” in each case. In addition, the Potency entry in assay [17], in [8], in assay [9], in [10], in [11] and in assay [13] was “inactive” throughout. Besides, the Potency entry in [15] and in assay [16] was “inactive” each time. Further, in assay [14], the result was inactive.
Regarding `O=C(OCCCCCOC(=O)c1ccccc1)c1ccccc1`, the Potency entry in assay [1], in assay [2], in assay [3], in [4], in assay [18] and in assay [17] was “inactive” in each case. Further, the Potency result in assay [8], in assay [9], in assay [10], in assay [11], in assay [19] and in assay [13] was “inactive” in each case. Further, the Potency result in [15] is “inactive”. Besides, the compound was classed as inactive in assay [14].
As to `C/C=C1\[C@H]2C=C(C)C[C@]1(N)c1ccc(=O)[nH]c1C2`, the Potency entry in [1], in [2], in [3], in assay [4], in assay [18] and in [6] was “inactive” throughout. For the same compound, the Potency entry in assay [7], in [8], in assay [9], in [10], in assay [11] and in [12] was “inactive” throughout. In assay [15], the Potency result was “inactive”. In addition, the compound was classed as inactive in assay [14].
With `Clc1cc(Cl)c2c(c1)N=C1CCCCCN1C2`, the Potency entry in [1], in [2], in assay [3], in assay [4], in assay [18] and in assay [17] was “inactive” in each case. For the same compound, the Potency entry in assay [8], in assay [9], in [10], in assay [11], in assay [19] and in assay [15] was “inactive” in each case. Besides, the Potency entry in assay [16] was “inactive”. In addition, in assay [6], the Potency was 19 µM (active). In addition, the outcome in assay [14] was inactive.
For `Nc1ccc(F)cc1F`, the Potency entry in assay [1], in assay [2], in assay [3], in [4], in [6] and in assay [7] was “inactive” in each case. Further, the Potency result in [17], in assay [8], in assay [9], in assay [10], in [11] and in assay [20] was “inactive” throughout. Also, the Potency result in assay [13], in assay [15] and in [16] was “inactive” each time. In addition, the result in assay [5] and in assay [14] was inactive.
Take `CC1(C)C(=O)NC(=O)N1CO`: the Potency entry in [1], in assay [2], in assay [3], in assay [4], in assay [6] and in [7] was “inactive” each time. The Potency entry in assay [17], in assay [8], in [9], in [10], in assay [11] and in assay [19] was “inactive” throughout. For the same compound, the Potency entry in [13], in assay [15] and in assay [16] was “inactive” each time. The call in [5] and in assay [14] was inactive.

(Values after PubChem BioAssay (Tox21).)
